According to PubChem BioAssay (EPA / NIEHS):
“And” between values parts separate entries of the source, which are not always exact repeats. Equal values may be shown once. Inconclusive results are not listed. More than one record can exist for a structure, and the calls need not agree. The source made the active and inactive calls. How the source made its calls, unless noted: active means hit-call score of the fitted dose curve at least 0.9, where 1 is the maximum; inactive means score below 0.9.

Legend:
[1] = CCTE_Shafer_MEA_dev_correlation_coefficient_mean: CCTE's Neural Network Formation Assay for Mean Correlation Coefficient, Shafer Lab (AID 2284093);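 on AC50: well mean pairwise spike train correlation integrated as AUC over recording days 5 to 12; potency fitted for loss of correlation relative to DMSO vehicle wells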
How it was run: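 Extracellular firing from rat cortical networks on 48-well MEAs, DMSO-referenced, negative fitting direction. Compound present from plating to DIV12; mean pairwise correlation per well integrated over DIV5–12 recordings by trapezoidal AUC.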

[2] = IUF_NPC1b_proliferation_BrdU_72hr: Leibniz Research Institute for Environmental Medicine (IUF) 72-hour Neural Progenitor Cell Bromodeoxyuridine (BrdU) Proliferation Assay (NPC1b) (AID 2284207)
How it was run: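 BrdU luminescence ELISA quantified DNA synthesis over the last 16 h of a 72 h exposure, fitted against DMSO. Primary hNPC spheres from gestational week 16-19 cortex grown with EGF/FGF at 37C, pH 7.2-7.6.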

[3] = IUF_NPC1a_proliferation_area_72hr: Leibniz Research Institute for Environmental Medicine (IUF) 72-hour Neural Progenitor Cell Proliferation Area Assay (NPC1a) (AID 2284208)
How it was run: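 Proliferation is scored as sphere area gain in primary human fetal neural progenitors treated for 72 h in EGF/FGF-containing medium. Viability, LDH and BrdU readouts come from the same wells.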

[4] = IUF_NPC1_viability_72hr: Viability Assessment at 72 hours in the Leibniz Research Institute for Environmental Medicine (IUF) Neural Progenitor Cell Proliferation Assay (NPC1) (AID 2284209)
How it was run: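 hNPC spheres, 1/well, EGF+FGF medium, 37C/5% CO2; dosed day 0, 72 h, no re-dosing. Resazurin reduction (alamar blue) fluorescence; DMSO = negative control/baseline; growth-factor-free wells as positive control.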

[5] = CCTE_Mundy_HCI_Cortical_Synap_Neur_Matur_NeuriteSpotCountPerNeuriteLength: CCTE's Synaptogenesis and Neurite Maturation Assay in rat cortical cells for Neurite Spot Count per Neurite Length, Mundy Lab (AID 2284210)
How it was run: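 Rat primary cortical cultures, AraC added at DIV 5 to suppress glia; chemical exposure from DIV 7 to DIV 12. Fixed cells stained for MAP2 and synaptophysin plus Hoechst; synaptophysin puncta per neurite length quantified by high-content imaging, relative to DMSO.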

[6] = CCTE_Mundy_HCI_Cortical_Synap_Neur_Matur_BPCount: CCTE's Synaptogenesis and Neurite Maturation Assay in rat cortical cells for Branch Point Count, Mundy Lab (AID 2284211)
How it was run: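 Rat primary cortical cultures, AraC added DIV 5; chemicals dosed DIV 7 through DIV 12. Fixed cells stained for MAP2, synaptophysin and Hoechst; neurite branch points counted by automated high-content imaging, fitted relative to DMSO.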

[7] = CCTE_Mundy_HCI_Cortical_NOG_NeuriteCount: CCTE's Neurite Outgrowth Assay in rat cortical cells for Neurite Count, Mundy Lab (AID 2284212);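 further: cells fixed about two days after chemical exposure began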
How it was run: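 Neurite number per cell from high-content imaging of betaIII-tubulin immunostaining, with Hoechst nuclear counterstain.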

[8] = CCTE_Mundy_HCI_Cortical_NOG_NeuriteLength: CCTE's Neurite Outgrowth Assay in rat cortical cells for Neurite Length, Mundy Lab (AID 2284213);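 on AC50: neurites imaged about 48 to 50 h after chemical exposure began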
How it was run: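 Neurite length was read by high-content imaging of βIII-tubulin-labelled neurites in rat primary cortical cultures. Activity was fitted relative to DMSO.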

[9] = CCTE_Mundy_HCI_Cortical_Synap_Neur_Matur_NeuriteLength: CCTE's Synaptogenesis and Neurite Maturation Assay in rat cortical cells for Neurite Length, Mundy Lab (AID 2284214)
How it was run: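 Rat cortical neurons, AraC at DIV 5; compound + media change DIV 7, end DIV 12 (288.33 h). Fix, MAP2/synaptophysin/Hoechst immunostain, automated HCI of neurite length vs DMSO.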

[10] = CCTE_Mundy_HCI_Cortical_Synap_Neur_Matur_NeuriteSpotCountPerNeuron: CCTE's Synaptogenesis and Neurite Maturation Assay in rat cortical cells for Neurite Spot Count per Neuron Count, Mundy Lab (AID 2284215)
How it was run: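 Synapse density is scored as synaptophysin spots along neurites per neuron in fixed rat cortical neurons, measured at DIV 12 after chemical dosing at DIV 7. DMSO is the negative control and activity baseline.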

[11] = CCTE_Mundy_HCI_Cortical_Synap_Neur_Matur_SynapseCount: CCTE's Synaptogenesis and Neurite Maturation Assay in rat cortical cells for Synapse Count, Mundy Lab (AID 2284218)
How it was run: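 Primary rat cortical culture; AraC DIV 5 to arrest glia; compound + media change DIV 7; terminated DIV 12. PFA/Hoechst fix, anti-MAP2 + anti-synaptophysin immunostain; HCI synapse count/neuron; DMSO = baseline.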

[12] = CCTE_Mundy_HCI_Cortical_Synap_Neur_Matur_NeuriteCount: CCTE's Synaptogenesis and Neurite Maturation Assay in rat cortical cells for Neurite Count, Mundy Lab (AID 2284222);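 on outcome: exposure from day 7 to day 12 in vitro with readout at day 12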
How it was run: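 In this multiplexed morphology readout, rat primary cortical neurons are fixed at DIV 12 following dosing at DIV 7 and stained for MAP2, synaptophysin and nuclei. High-content image analysis yields neurite count.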

[13] = CCTE_Mundy_HCI_hNP1_Pro_ResponderAvgInten: CCTE's Proliferation Assay in human neuroprogenitor cells, Mundy Lab (AID 2284224; active means hit-call score of the fitted dose curve at least 0.9, where 1 is the maximum;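 further: human neural progenitor cells hNP1 derived from WA09 embryonic stem cells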)
How it was run: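 Proliferation read as average intensity of BrdU-positive cells, imaged at 26.25 h post-dosing: chemical exposure started after 40–44 h culture, BrdU during final 4 h, paraformaldehyde fixation. Positive-direction fit relative to DMSO.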

[14] = CCTE_Mundy_HCI_hN2_NOG_NeuriteCount: CCTE's Neurite Outgrowth Assay in human hN2 cells for Neurite Count, Mundy Lab (AID 2284219; active means hit-call score of the fitted dose curve at least 0.9, where 1 is the maximum)
How it was run: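 In this morphology assay, hNP1-derived neurons received test chemical 2 h post-plating and were fixed two days later in warm paraformaldehyde/sucrose containing Hoechst 33342. Neurites, labelled by rabbit anti-βIII-tubulin (1:800) and Alexa Fluor-488 (1:500), were counted automatically.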

[15] = CCTE_Mundy_HCI_hN2_NOG_NeuriteLength: CCTE's Neurite Outgrowth Assay in human hN2 cells for Neurite Length, Mundy Lab (AID 2284220; active means hit-call score of the fitted dose curve at least 0.9, where 1 is the maximum)
How it was run: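 Read-out is neurite length from high-content imaging of βIII-tubulin/Alexa Fluor-488-labelled neurons, referenced to DMSO controls.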

[16] = CCTE_Mundy_HCI_hN2_NOG_NeuronCount: CCTE's Neurite Outgrowth Assay in human hN2 cells for Neuron Count, Mundy Lab (AID 2284221; active means hit-call score of the fitted dose curve at least 0.9, where 1 is the maximum)
How it was run: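 Read-out is the number of betaIII-tubulin-positive neurons imaged by automated high-content analysis, with DMSO as negative control.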

[17] = TAMU_PeakParms_SingleDonor1434_Chronotropy: Texas A&M University (TAMU) 1.5-hr Human Induced Pluripotent Stem Cell (iPSC)-derived Cardiomyocytes Calcium (Ca+2) Flux Assay for Cardiotoxicity: Chronotropy (changes in peak frequency) (AID 2284217); settings: actives raise or lower the signal
How it was run: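 Using fluorescent Ca2+ flux, average beats per second are measured in human iPSC-derived cardiomyocytes treated 90 min (0.5% DMSO vehicle, 0.2–100 uM). Non-beating data points are removed; activity is modeled in both directions relative to DMSO controls.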

COC(=O)N(C(=O)N1CO[C@@]2(C(=O)OC)Cc3cc(Cl)ccc3C2=N1)c1ccc(OC(F)(F)F)cc1
AC50 [1]: 15 µM (active) | AC50 [2]: 0.483 µM (active) | outcome [3]: inactive | outcome [4]: inactive | outcome [5]: inactive | outcome [6]: inactive | outcome [7]: inactive | outcome [8]: inactive | outcome [9]: inactive | outcome [10]: inactive | outcome [11]: inactive | outcome [12]: inactive | outcome [13]: inactive

CCN(CC)c1nc(C)cc(OP(=S)(OC)OC)n1
AC50 [1]: 27.4 µM (active) | outcome [5]: inactive | AC50 [6]: 67.1 µM (active) | AC50 [7]: 79.4 µM (active) | AC50 [8]: 88.7 µM (active) | AC50 [9]: 78.6 µM (active) | AC50 [10]: 84.5 µM (active) | outcome [11]: inactive | AC50 [14]: 72.4 µM (active) | AC50 [15]: 60.7 µM (active) | AC50 [16]: 50 µM (active) | outcome [12]: inactive | AC50 [13]: 89.2 µM (active)

CC1(C)C(C=C(Cl)Cl)C1C(=O)OC(C#N)c1cccc(Oc2ccccc2)c1 (centres undefined)
AC50 [1]: 3.6 µM (active) | outcome [1]: inactive | outcome [2]: inactive | outcome [3]: inactive | outcome [4]: inactive | outcome [5]: inactive | AC50 [6]: 0.00451 µM (active) | outcome [7]: inactive | outcome [8]: inactive | outcome [9]: inactive | outcome [10]: inactive | outcome [11]: inactive | outcome [12]: inactive

Cc1c(COC(=O)[C@@H]2[C@H](/C=C(\Cl)C(F)(F)F)C2(C)C)cccc1-c1ccccc1
AC50 [1]: 395 nM (active) and 497 nM (active) | AC50 [2]: 0.97 µM (active) | outcome [3]: inactive | outcome [4]: inactive | AC50 [5]: 3.2 µM (active) | AC50 [6]: 2.71 µM (active) | AC50 [7]: 27.8 µM (active) | AC50 [8]: 26.9 µM (active) | AC50 [9]: 3.7 µM (active) | AC50 [10]: 3.15 µM (active) | AC50 [11]: 3.14 µM (active) | AC50 [12]: 5.03 µM (active) | AC50 [13]: 3.68 µM (active)

C=C(C)CN(CC)c1c([N+](=O)[O-])cc(C(F)(F)F)cc1[N+](=O)[O-]
AC50 [1]: 14 µM (active) | AC50 [2]: 92.8 µM (active) | outcome [3]: inactive | outcome [4]: inactive | AC50 [5]: 6.36 µM (active) | AC50 [6]: 6.23 µM (active) | AC50 [7]: 65.1 µM (active) | AC50 [8]: 32.4 µM (active) | AC50 [9]: 5.64 µM (active) | AC50 [10]: 6.14 µM (active) | AC50 [11]: 4.72 µM (active) | AC50 [12]: 7.75 µM (active) | AC50 [13]: 19 µM (active)

COP(=S)(OC)Oc1ccc([N+](=O)[O-])c(C)c1
outcome [1]: inactive

CCCCC(C#N)(Cn1cncn1)c1ccc(Cl)cc1 (centres undefined)
outcome [17]: inactive

O=C(Nc1ccccc1-c1ccc(Cl)cc1)c1cccnc1Cl
AC50 [1]: 9.92 µM (active) | outcome [1]: inactive | outcome [2]: inactive | outcome [3]: inactive | outcome [4]: inactive | outcome [5]: inactive | outcome [6]: inactive | outcome [7]: inactive | outcome [8]: inactive | outcome [9]: inactive | outcome [10]: inactive | outcome [11]: inactive | outcome [12]: inactive | outcome [13]: inactive

CC(C)(C)C(=O)C(Oc1ccc(Cl)cc1)n1cncn1 (centres undefined)
AC50 [1]: 41.6 µM (active) | AC50 [2]: 0.513 µM (active) | outcome [3]: inactive | outcome [4]: inactive | outcome [5]: inactive | AC50 [6]: 9.82 µM (active) | outcome [7]: inactive | outcome [8]: inactive | AC50 [9]: 7.05 µM (active) | AC50 [10]: 7.48 µM (active) | AC50 [11]: 6.09 µM (active) | AC50 [12]: 12.8 µM (active)

CO/N=C(/C1=NOCCO1)c1ccccc1Oc1ncnc(Oc2ccccc2Cl)c1F
AC50 [1]: 844 nM (active) and 1.02 µM (active) | AC50 [2]: 0.142 µM (active) | outcome [3]: inactive | outcome [4]: inactive | AC50 [5]: 3.03 µM (active) | AC50 [6]: 7.61 µM (active) | AC50 [7]: 3.51 µM (active) | AC50 [8]: 2.74 µM (active) | AC50 [9]: 4.34 µM (active) | AC50 [10]: 2.16 µM (active) | AC50 [11]: 2.75 µM (active) | AC50 [12]: 3.45 µM (active) | outcome [13]: inactive

COP(=O)(OC)O/C(C)=C/C(=O)N(C)C
outcome [1]: inactive | outcome [5]: inactive | outcome [6]: inactive | outcome [7]: inactive | outcome [8]: inactive | outcome [9]: inactive | outcome [10]: inactive | outcome [11]: inactive | outcome [12]: inactive | outcome [13]: inactive

CCCN(CC)CC1COC2(CCC(C(C)(C)C)CC2)O1 (centres undefined)
AC50 [1]: 0.281 µM (active)

CCOC(=O)C(C)OC(=O)c1cc(Oc2ccc(C(F)(F)F)cc2Cl)ccc1[N+](=O)[O-] (centres undefined)
outcome [1]: inactive

CC(C)=CC1C(C(=O)OCc2coc(Cc3ccccc3)c2)C1(C)C (centres undefined)
outcome [1]: inactive
